Key:
Assay in all cases: PBM binding z-score (relative to random genomic background probes); higher = stronger binding; sequences stand for … in GC…GCGATTGACAGCGTAGAATGAAGG
[1] = test system: PPARg:RXRa DBDmut IVT, anti-RXR (DBD mutation: RXRa K156A/R161A, NR concentration 270 nM, RXRa partner concentration 90 nM)
Method in brief: (§1)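 On custom Agilent 4×180K arrays, double-stranded probes with 34-nt variable regions carried direct-repeat seeds, single-nucleotide variants, half-site ablations or random human genomic background. Ligand-free nuclear receptor dimers were applied for 1 h, and binding was read with antibodies against each partner (one per run). Binding z-scores come from regression-normalized fluorescence, with the random background probes as reference.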

[2] = test system: PPARg:RXRa IVT, anti-PPARg (NR concentration 270 nM, RXRa partner concentration 90 nM)
Method in brief: as §1

[3] = test system: PPARg DBDmut:RXRa IVT, anti-PPARg (DBD mutation: PPARg1 K132A/R137A, NR concentration 270 nM, RXRa partner concentration 90 nM)
Method in brief: as §1

[4] = test system: PPARg DBDmut IVT, anti-PPARg (DBD mutation: PPARg1 K132A/R137A, NR concentration 270 nM)
Method in brief: as §1

[5] = test system: PPARg homodimer (NR concentration 180 nM)
Method in brief: as §1

[6] = test system: PXR:RXRa (NR concentration 270 nM, RXRa partner concentration 90 nM)
Method in brief: as §1

[7] = test system: PXR homodimer (NR concentration 270 nM)
Method in brief: as §1

[8] = test system: RARa:RXR (NR concentration 270 nM, RXRa partner concentration 90 nM)
Method in brief: as §1

[9] = test system: RARa homodimer (NR concentration 270 nM)
Method in brief: as §1

[10] = test system: RARb:RXRa (NR concentration 270 nM, RXRa partner concentration 90 nM)
Method in brief: as §1

GCGACTCGGGCATCAGCAGGTTACCATAACTTAA
PBM binding z-score [1]: 0.301
PBM binding z-score [2]: -0.204
PBM binding z-score [3]: -0.845
PBM binding z-score [4]: -1.46
PBM binding z-score [5]: -0.774
PBM binding z-score [6]: -0.236
PBM binding z-score [7]: -0.725
PBM binding z-score [8]: 0.133
PBM binding z-score [9]: -0.931
PBM binding z-score [10]: 0.242

ACTTACGGGTCAACGAGGTTATAGCACGCGTATA
PBM binding z-score [1]: 3.5
PBM binding z-score [2]: 4.09
PBM binding z-score [3]: 1.65
PBM binding z-score [4]: 1.55
PBM binding z-score [5]: 2.55
PBM binding z-score [6]: 5.1
PBM binding z-score [7]: 3.34
PBM binding z-score [8]: 5.39
PBM binding z-score [9]: 1.16
PBM binding z-score [10]: 4.13

CGAACTAGGTCAAAACAGGACAGTGAAGGATGAT
PBM binding z-score [1]: 7.83
PBM binding z-score [2]: 8.1
PBM binding z-score [3]: 3.19
PBM binding z-score [4]: 2.56
PBM binding z-score [5]: 2.39
PBM binding z-score [6]: 2.05
PBM binding z-score [7]: -0.00978
PBM binding z-score [8]: 2.02
PBM binding z-score [9]: 0.444
PBM binding z-score [10]: 3.33

TCTCGAAGGACACGAAGGTCAGAGCTTTCCAGAG
PBM binding z-score [1]: 1.58
PBM binding z-score [2]: 1.03
PBM binding z-score [3]: -0.558
PBM binding z-score [4]: -0.971
PBM binding z-score [5]: 1.64
PBM binding z-score [6]: 1.54
PBM binding z-score [7]: 0.219
PBM binding z-score [8]: 2.12
PBM binding z-score [9]: 0.163
PBM binding z-score [10]: 3.34

ACTAGTTGGTCAGCAGAGGTCACACACAATTCGG
PBM binding z-score [1]: 1.92
PBM binding z-score [2]: 3.43
PBM binding z-score [3]: 1.09
PBM binding z-score [4]: 0.493
PBM binding z-score [5]: 3.51
PBM binding z-score [6]: 5.73
PBM binding z-score [7]: 1.6
PBM binding z-score [8]: 5.96
PBM binding z-score [9]: 2.56
PBM binding z-score [10]: 4.17

CCTGCTAGGTCAATGGTCAGTTAAAGCAGCTCGC
PBM binding z-score [1]: 4.28
PBM binding z-score [2]: 3.9
PBM binding z-score [3]: -0.811
PBM binding z-score [4]: -0.609
PBM binding z-score [5]: 1.46
PBM binding z-score [6]: 0.845
PBM binding z-score [7]: -0.135
PBM binding z-score [8]: 1.69
PBM binding z-score [9]: -0.34
PBM binding z-score [10]: 3.95

CCTACTGGGCCACGAAAGGTCGTTGATTCAGTGA
PBM binding z-score [1]: 5.8
PBM binding z-score [2]: 5.18
PBM binding z-score [3]: -0.547
PBM binding z-score [4]: -0.744
PBM binding z-score [5]: 1.16
PBM binding z-score [6]: 2.77
PBM binding z-score [7]: 0.256
PBM binding z-score [8]: 2.19
PBM binding z-score [9]: -0.764
PBM binding z-score [10]: 1.84

CCTTACGGGTCACTGAAAGGTTATAGCATTTGGA
PBM binding z-score [1]: 2.95
PBM binding z-score [2]: 4.1
PBM binding z-score [3]: 1
PBM binding z-score [4]: 1.09
PBM binding z-score [5]: 3.7
PBM binding z-score [6]: 5.03
PBM binding z-score [7]: 0.223
PBM binding z-score [8]: 6.33
PBM binding z-score [9]: 0.617
PBM binding z-score [10]: 4.51

AAATGTAGGTTACATCCGGGTCATTCAGGCTATG
PBM binding z-score [1]: 8.29
PBM binding z-score [2]: 8.08
PBM binding z-score [3]: 3.52
PBM binding z-score [4]: 2.02
PBM binding z-score [5]: 2.68
PBM binding z-score [6]: 3.79
PBM binding z-score [7]: 2.33
PBM binding z-score [8]: 3.75
PBM binding z-score [9]: 1.1
PBM binding z-score [10]: 2.28

GCTCGGAGGACAAGGTTAGAGCTTTGTCCGTAGA
PBM binding z-score [1]: -0.578
PBM binding z-score [2]: -0.435
PBM binding z-score [3]: -1.46
PBM binding z-score [4]: -0.888
PBM binding z-score [5]: -0.772
PBM binding z-score [6]: -0.186
PBM binding z-score [7]: -0.847
PBM binding z-score [8]: -0.266
PBM binding z-score [9]: -1.1
PBM binding z-score [10]: 1.45

AATCAAAGTTCACTAGGTAACGTAAGATTCAGCT
PBM binding z-score [1]: 2.41
PBM binding z-score [2]: 4.17
PBM binding z-score [3]: 1.22
PBM binding z-score [4]: 1.64
PBM binding z-score [5]: 2.31
PBM binding z-score [6]: 3.75
PBM binding z-score [7]: 2
PBM binding z-score [8]: 2.5
PBM binding z-score [9]: 1.15
PBM binding z-score [10]: 4.72

AGAACGAGGACACGCTGAGTTGATAGCAGAGTAG
PBM binding z-score [1]: 1.51
PBM binding z-score [2]: 1.16
PBM binding z-score [3]: -0.315
PBM binding z-score [4]: 0.431
PBM binding z-score [5]: 0.209
PBM binding z-score [6]: -0.361
PBM binding z-score [7]: 0.196
PBM binding z-score [8]: -0.397
PBM binding z-score [9]: -0.0719
PBM binding z-score [10]: 1.4

TAGCCTAGGTCAGATCGGGCCAGCATACGCTATA
PBM binding z-score [1]: 0.377
PBM binding z-score [2]: 1.4
PBM binding z-score [3]: -0.988
PBM binding z-score [4]: -0.801
PBM binding z-score [5]: 0.0554
PBM binding z-score [6]: 0.945
PBM binding z-score [7]: -0.628
PBM binding z-score [8]: 1.3
PBM binding z-score [9]: -0.92
PBM binding z-score [10]: 3.09

AGAATGTGGTTACCAAAGATCAGGGAAACGCTTG
PBM binding z-score [1]: 0.0362
PBM binding z-score [2]: 0.248
PBM binding z-score [3]: 0.393
PBM binding z-score [4]: 0.266
PBM binding z-score [5]: 0.264
PBM binding z-score [6]: -0.353
PBM binding z-score [7]: -0.342
PBM binding z-score [8]: -0.178
PBM binding z-score [9]: -0.0425
PBM binding z-score [10]: -0.0731

ATATGTAGGTTATCGGGTCATTCAGTTTGCGCAT
PBM binding z-score [1]: 7.56
PBM binding z-score [2]: 7.99
PBM binding z-score [3]: 3.73
PBM binding z-score [4]: 2.54
PBM binding z-score [5]: 2.67
PBM binding z-score [6]: 3.75
PBM binding z-score [7]: 7.33
PBM binding z-score [8]: 3.54
PBM binding z-score [9]: 1.75
PBM binding z-score [10]: 2.56

TCGAGAAGGTTAGTCGGGGCATTCAGCCAACATA
PBM binding z-score [1]: 1.32
PBM binding z-score [2]: 0.682
PBM binding z-score [3]: -0.513
PBM binding z-score [4]: -0.49
PBM binding z-score [5]: 0.545
PBM binding z-score [6]: 0.807
PBM binding z-score [7]: 0.434
PBM binding z-score [8]: 0.664
PBM binding z-score [9]: -0.434
PBM binding z-score [10]: 1.36

CGAACTAGGTCATTGACAGGACATTGAATAGTAA
PBM binding z-score [1]: 8.1
PBM binding z-score [2]: 8.23
PBM binding z-score [3]: 1.94
PBM binding z-score [4]: 1.62
PBM binding z-score [5]: 1.29
PBM binding z-score [6]: 2.35
PBM binding z-score [7]: 0.404
PBM binding z-score [8]: 2.06
PBM binding z-score [9]: 0.367
PBM binding z-score [10]: 3.52

CCAGCCAGGTGAGAAGGTAACTCAGCCTCGATTA
PBM binding z-score [1]: 0.886
PBM binding z-score [2]: 0.642
PBM binding z-score [3]: -1.31
PBM binding z-score [4]: -0.676
PBM binding z-score [5]: -0.199
PBM binding z-score [6]: -0.486
PBM binding z-score [7]: -0.622
PBM binding z-score [8]: -0.386
PBM binding z-score [9]: -0.592
PBM binding z-score [10]: 0.364

CCTGCTAGGTAAATGGTCAGCTAAAGCAGCTCGC
PBM binding z-score [1]: 1.07
PBM binding z-score [2]: 0.489
PBM binding z-score [3]: -1.23
PBM binding z-score [4]: -1.53
PBM binding z-score [5]: 0.311
PBM binding z-score [6]: -0.268
PBM binding z-score [7]: -0.537
PBM binding z-score [8]: -0.118
PBM binding z-score [9]: -0.6
PBM binding z-score [10]: 0.261

GCAGACAGGTGAAACGCAGGTAACTAAGGGTGGC
PBM binding z-score [1]: 0.562
PBM binding z-score [2]: 0.741
PBM binding z-score [3]: -0.406
PBM binding z-score [4]: -0.735
PBM binding z-score [5]: -0.84
PBM binding z-score [6]: -0.388
PBM binding z-score [7]: -0.493
PBM binding z-score [8]: 0.156
PBM binding z-score [9]: -0.657
PBM binding z-score [10]: 0.531

ATATGTAGGTTACATCCGGATCATTCAGGCTATG
PBM binding z-score [1]: 7.7
PBM binding z-score [2]: 7.49
PBM binding z-score [3]: 3.14
PBM binding z-score [4]: 2.67
PBM binding z-score [5]: 1
PBM binding z-score [6]: 0.73
PBM binding z-score [7]: 0.559
PBM binding z-score [8]: 1.04
PBM binding z-score [9]: 0.899
PBM binding z-score [10]: 1.05

ATCTCTAGGTAACCAAGATCAGTGAATGCCGAAC
PBM binding z-score [1]: 2.88
PBM binding z-score [2]: 2.67
PBM binding z-score [3]: 0.887
PBM binding z-score [4]: 1.13
PBM binding z-score [5]: 0.619
PBM binding z-score [6]: 0.0058
PBM binding z-score [7]: 0.344
PBM binding z-score [8]: 0.377
PBM binding z-score [9]: 0.145
PBM binding z-score [10]: 0.119

CCTATTAGTTGACCATAAGGGCGACCGAAGCTCG
PBM binding z-score [1]: 0.603
PBM binding z-score [2]: 0.201
PBM binding z-score [3]: -0.102
PBM binding z-score [4]: 0.933
PBM binding z-score [5]: 2.13
PBM binding z-score [6]: 0.235
PBM binding z-score [7]: 0.541
PBM binding z-score [8]: 0.509
PBM binding z-score [9]: 1.68
PBM binding z-score [10]: 0.951

ATTCAAAGTTCATCTAGGTAACGTAAGATATGCT
PBM binding z-score [1]: 0.894
PBM binding z-score [2]: 2.97
PBM binding z-score [3]: 2.38
PBM binding z-score [4]: 1.91
PBM binding z-score [5]: 2.88
PBM binding z-score [6]: 4.96
PBM binding z-score [7]: 7.34
PBM binding z-score [8]: 3.44
PBM binding z-score [9]: 1.89
PBM binding z-score [10]: 4.93

TCTAGTTGGCCACGGAGGTCACACACGACGGGTA
PBM binding z-score [1]: 1.59
PBM binding z-score [2]: 2.78
PBM binding z-score [3]: 1.61
PBM binding z-score [4]: 0.255
PBM binding z-score [5]: 2.19
PBM binding z-score [6]: 4.03
PBM binding z-score [7]: 0.788
PBM binding z-score [8]: 3.94
PBM binding z-score [9]: 0.587
PBM binding z-score [10]: 3.35

Reference: the supplement of paper PMC6555819
